The structures appear in SMILES notation. Results filed as inconclusive are left out. Activity calls are given as the source filed them. Calls follow the shape of the dose curve; as a rule, active = well fitted inhibition curve with a large enough effect; inconclusive = small, poorly fitted or top-dose-only effect; inactive = flat fitted curve, though single readings scatter.

In this assay the test system is HACAT. Kind of assay: qHTS assay to identify novel small-molecules to repurpose for Merkel cell carcinoma treatment (AID 1296009). Also: nearly all actives have a fitted effect of over 60% in size. Particulars: MCC and control cell lines, CellTiter-Glo viability, 72 h; at 44.8 µM (top of the series) unless noted. The method, boiled down:
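Cell viability, measured as CellTiter-Glo luminescence, was normalized between DMSO and no-cell wells. The cells had been exposed to 8- or 11-point compound dilutions for 72 hr at 37 degree celsius.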
(qHTS replaces the single test concentration by a dilution series.)
Take `CC12CCC3C(C)(C)C(O)CCC3(C)C1Cc1c(oc(C(=O)O)cc1=O)O2` (centres undefined): the compound was classed as inactive.
On to `Cc1cc(O)cc(Oc2cc(C)c(C(=O)O)c(O)c2)c1`, for which the outcome was inactive.
In the case of `C[C@@H]1O[C@@H](O[C@@H]2[C@@H](O)[C@H](O[C@@H]3[C@@H](O)[C@@H](O)[C@H](O[C@H]4[C@H](OC(=O)[C@]56CCC(C)(C)C[C@H]5C5=CCC7[C@@]8(C)C[C@H](O)[C@H](O[C@@H]9O[C@@H](C)[C@H](O)[C@@H](O)[C@H]9O)[C@@](C)(CO)C8CC[C@@]7(C)[C@]5(C)C[C@H]6O)O[C@H](C)[C@H](O)[C@@H]4O)O[C@H]3C)OC[C@H]2O)[C@H](O)[C@H](O)[C@H]1O` (some centres undefined), the outcome was “inactive [at 9.27 µM]”.
With `CC1CCC2(O1)C(C)(C)CC(O[C@@H]1O[C@H](CO[C@@H]3OC[C@](O)(CO)[C@H]3O)[C@@H](O)[C@H](O)[C@H]1O)CC2(C)O` (some centres undefined), the outcome was “inactive [at 17.4 µM]”.
Next, `C[C@@]12C[C@]3(O)O[C@H](O1)[C@]1(COC(=O)c4ccccc4)[C@H]3C[C@@]12O[C@@H]1O[C@H](COC(=O)c2ccccc2)[C@@H](O)[C@H](O)[C@H]1O`: “inactive [at 17.4 µM]”; `C=C1CC[C@H]2[C@@H](/C=C(\C)C(=O)[C@@]3(OC(C)=O)C[C@H](C)[C@H](OC(C)=O)[C@@H]3[C@H]1OC(C)=O)C2(C)C`: “inactive [at 17.4 µM]”; `NCc1c[nH]c(=S)n1C1CCc2c(F)cc(F)cc2C1` (centres undefined): “inactive”.
`C/C=C/C1=CC2=CC(=O)C(C)(O)C(OC(=O)c3c(C)cc(O)cc3O)C2CO1` (centres undefined): the call was inactive.
Consider `O=C1NC(=Nc2ccccc2F)S/C1=C\c1ccc(C(=O)O)cc1`, for which the outcome was inactive.
`C=C[C@H]1[C@H](O[C@@H]2O[C@H](CO[C@@H]3OC[C@](O)(CO)[C@H]3O)[C@@H](O)[C@H](O)[C@H]2O)OC=C2C(=O)OCC[C@H]21`: the outcome was “inactive [at 17.4 µM]”.
Next, `CNC(=O)O[C@H]1COc2ccc(N3CCN(C4COC4)CC3)cc2[C@@H]1NC(=O)c1ccc(F)cc1`: “inactive”.
For `CC(=O)[C@@H]1CC[C@]2(C(=O)O)CC[C@]3(C)C(CCC4[C@@]5(C)CC[C@H](O)C(C)(C)C5CC[C@]43C)C12` (some centres undefined), the outcome was “inactive [at 17.4 µM]”.
Consider `O=C(NCC(=O)N1CC[C@H](NC2CCC(O)(c3ccc(-c4ncccn4)cn3)CC2)C1)c1cccc(C(F)(F)F)c1` (some centres undefined), for which the compound was called inactive.
Next, `COC(=O)C[C@@H]1C(C(=O)O)=CO[C@@H](O[C@@H]2O[C@H](CO)[C@@H](O)[C@H](O)[C@H]2O)/C1=C\COC(=O)/C=C\c1ccccc1`: “inactive [at 17.4 µM]”; `CC(=O)NCCCCn1c2c(c3ccccc31)C(=O)NCC2`: “inactive”; `COC(=O)C1C(c2ccc(O)cc2)C(C(=O)OC)C1c1ccc(O)cc1` (centres undefined): “inactive”.
For the compound `CC(=O)N1c2ccccc2C2(O)CC3C(=O)NC(CC(C)C)C(=O)N3C12` (centres undefined), the compound was classed as inactive.
In the case of `CC(C)C1=CC2=CCC3[C@](C)(CCC[C@@]3(C)C(=O)O)C2CC1O` (some centres undefined), the compound was called inactive.
For `C[C@@H]1O[C@@H](OC[C@H]2O[C@@H](OCCc3ccccc3)[C@H](O)[C@@H](O)[C@@H]2O)[C@H](O)[C@H](O)[C@H]1O`, the outcome is “inactive [at 17.4 µM]”.
Take `OCCc1ccc(O[C@@H]2O[C@H](CO)[C@@H](O)[C@H](O)[C@H]2O)c(O)c1`: the compound was called inactive.
Next, `C/C=C(\C)C(=O)OC[C@H]1O[C@H](O[C@H]2O[C@H](CO)[C@@H](OC(=O)/C(C)=C/C)[C@H](O)[C@H]2O[C@@H]2O[C@H](CO)[C@@H](O)[C@H](O)[C@H]2O)[C@H](O[C@@H]2O[C@H](CO)[C@@H](O)[C@H](O)[C@H]2O)[C@@H](O)[C@@H]1O`: “inactive [at 9.27 µM]”; `COc1cc([C@H]2OC[C@]3(OC(C)=O)[C@@H](c4ccc(O[C@@H]5O[C@H](CO)[C@@H](O)[C@H](O)[C@H]5O)c(OC)c4)OC[C@H]23)ccc1O`: “inactive [at 17.4 µM]”; `CCn1nnnc1NCc1ccc(C(C)C)cc1`: “inactive”.
For the compound `C=C1C[C@]23C[C@H]1CC[C@H]2[C@]1(C)CCC[C@@]2(CO)C(=O)O[C@H]([C@H]21)[C@@H]3O`, the compound was classed as inactive.
In the case of `CC(=O)O[C@@H]1C[C@]2(C)[C@@]3(CCC4[C@@]5(C)CC[C@H](O[C@@H]6O[C@H](C(=O)O)[C@@H](O)[C@H](O[C@@H]7O[C@H](CO)[C@H](O)[C@H](O)[C@H]7O[C@@H]7O[C@@H](C)[C@H](O)[C@@H](O)[C@H]7O[C@@H]7OC[C@](O)(CO)[C@H]7O)[C@H]6O[C@@H]6O[C@H](CO)[C@H](O)[C@H](O)[C@H]6O)C(C)(C)C5CC[C@]42C)O[C@@H](O)[C@]12C3CC(C)(C)[C@@H](OC(=O)/C=C/c1ccc(O)c(O)c1)[C@@H]2OC(=O)/C=C/c1ccccc1` (some centres undefined), the outcome is “inactive [at 9.27 µM]”.
On to `CC(C)CC(=O)OC[C@H]1O[C@@](COC(=O)CC(C)C)(O[C@H]2O[C@H](CO)[C@@H](O)[C@H](O)[C@H]2O)[C@@H](OC(=O)CC(C)C)[C@@H]1OC(=O)CC(C)C`, for which the outcome was “inactive [at 17.4 µM]”.
Next, `NC(=O)c1cccc(-c2cc(O)cc(OC(=O)NC3CCCCC3)c2)c1`: “inactive [at 17.4 µM]”; `CC1(C)CC(=O)N(CCCCN2CCN(c3ncccn3)CC2)C(=O)C1`: “inactive”.
Consider `C[C@H](NCc1ccc(OCc2ccccc2F)cc1)C(N)=O`, for which the compound was called inactive.
Next, `C[C@@H]1C(=O)O[C@H]2CC34[C@H]5C[C@@H](C(C)(C)C)C36[C@@H](OC(=O)[C@@H]6O)OC4(C(=O)O5)[C@]21O` (some centres undefined): “inactive”; `CC1CCC2(NC1)OC1C(=O)C3C4CCC5CC(O[C@@H]6O[C@H](CO)[C@@H](O)[C@H](O)[C@H]6O[C@@H]6O[C@@H](C)[C@H](O)[C@@H](O)[C@H]6O)CCC5(C)C4CCC3(C)C1C2C` (some centres undefined): “inactive [at 17.4 µM]”.
Turning to `Cc1nn(C)c(COc2ccc(N3CCN(S(=O)(=O)N(C)C)CC3)cc2)c1-c1cccc2c(CCCOc3cccc4ccccc34)c(C(=O)O)n(CCN3CCOCC3)c12`, the outcome was inactive.
Next, `C/C=C(\C)C(=O)O[C@H]1[C@H](O)[C@]2(COC(C)=O)[C@H](O)C[C@]3(C)C(=CCC4[C@@]5(C)CC[C@H](O[C@@H]6O[C@H](C(=O)O)[C@@H](O[C@@H]7O[C@H](CO)[C@@H](O)[C@H](O)[C@H]7O)[C@H](O)[C@H]6O[C@@H]6O[C@H](CO)[C@@H](O)[C@H](O)[C@H]6O)[C@](C)(CO)C5CC[C@]43C)[C@@H]2CC1(C)C` (some centres undefined): “inactive [at 9.27 µM]”.
Next, `CC(C)=CC/C=C(/C)[C@H]1CC[C@]2(C)[C@@H]1[C@H](O)CC1[C@@]3(C)CC[C@H](O)C(C)(C)[C@@H]3[C@@H](O[C@@H]3O[C@H](CO)[C@@H](O)[C@H](O)[C@H]3O[C@@H]3O[C@@H](C)[C@H](O)[C@@H](O)[C@H]3O)C[C@]12C` (some centres undefined): “inactive [at 17.4 µM]”; `OC[C@H]1O[C@@H](Oc2cc(O)cc(/C=C/c3ccc(O)cc3)c2)[C@H](O)[C@@H](O)[C@@H]1O`: “inactive”; `CC(C)=CCc1ccc(Oc2c(O)cc(C)cc2CO)c(C(=O)O)c1O`: “inactive”.
Next, `CC(=O)N(O)CCCCCN1C(=O)CCC1=O`: “inactive”; `CC(C)NC[C@H](O)COc1ccc(CCOCC2CC2)cc1`: “inactive”.
As to `C=CCc1ccc(O[C@@H]2O[C@H](CO)[C@@H](O)[C@H](O)[C@H]2O)c(OC)c1`, the call was inactive.

The values above are taken from PubChem BioAssay (NCATS).
